The supplement of paper PMC10849652
About 7,900 targets were measured; listed, in parts, are those with a hit and a random draw of the rest. About 0.6% of all pairs of compound and target were hits. Unmarked numbers belong to inactive results.

Tests used:
Assay in all cases: log2 fold change, soluble protein after heating vs DMSO (PISA); higher = thermal stabilisation; K562 cells, 10 uM, 30 min; active = over 0.2 and 3.5 SD of the protein, either way, in both replicates (recomputed)
[1] = compound: CS(=O)(=O)c1ccc(-c2cnc(N)c(C(=O)Nc3ccccc3)n2)cc1
Outline: (§1)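 K562 cells at 2×10^6 cells/mL were exposed to 10 μM compound for 30 min, then aliquots were heated for 3 min across 48°C-58°C, pooled, and extracted in PBS containing 0.5% NP-40 at 4°C. The supernatant after 21,000xg for 90 min was taken as soluble protein and measured by TMTpro 16plex LC-MS/MS with channel sums equalised. Thermal stability is reported relative to control samples, with values from duplicates. Fold changes are given on a log2 scale.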

[2] = compound: C[C@@H](Oc1cc(-c2cnn(C3CCNCC3)c2)cnc1N)c1c(Cl)ccc(F)c1Cl [crizotinib]
Outline: as §1

[3] = compound: C[C@@H]1COCCN1C2=NC(=NC(=C2)C3(CC3)S(=O)(=O)C)C4=C5C=CNC5=CC=C4
Outline: as §1

[4] = compound: C[C@H](C1=CC=C(C=C1)C(=O)NC2=C3C=CNC3=NC=C2)N
Outline: as §1

[5] = compound: C[C@H](Nc1ncnc2nc[nH]c12)c1cc2cccc(Cl)c2c(=O)n1-c1ccccc1 [duvelisib]
Outline: as §1

[6] = compound: Cc1cc(Nc2cc(CN3CCOCC3)c3nc(C)c(Cc4ccc(Cl)cc4F)n3n2)n[nH]1 [gandotinib]
Outline: as §1

[7] = compound: Cc1cc(Nc2cc(N3CCN(C)CC3)nc(Sc3ccc(NC(=O)C4CC4)cc3)n2)n[nH]1 [tozasertib]
Outline: as §1

[8] = compound: Cc1cc(SCc2sc(-c3ccc(C(F)(F)F)cc3)nc2C)ccc1OCC(=O)O
Outline: as §1

[9] = compound: Cc1ccc(-n2nc(C(C)(C)C)cc2NC(=O)Nc2ccc(OCCN3CCOCC3)c3ccccc23)cc1 [doramapimod]
Outline: as §1

[10] = compound: Cc1ccc(C(=O)N(CCCN)[C@@H](c2nc3cc(Cl)ccc3c(=O)n2Cc2ccccc2)C(C)C)cc1 [ispinesib]
Outline: as §1

Chain of UniProt Q92615 (Q92615 whole entry, looked up): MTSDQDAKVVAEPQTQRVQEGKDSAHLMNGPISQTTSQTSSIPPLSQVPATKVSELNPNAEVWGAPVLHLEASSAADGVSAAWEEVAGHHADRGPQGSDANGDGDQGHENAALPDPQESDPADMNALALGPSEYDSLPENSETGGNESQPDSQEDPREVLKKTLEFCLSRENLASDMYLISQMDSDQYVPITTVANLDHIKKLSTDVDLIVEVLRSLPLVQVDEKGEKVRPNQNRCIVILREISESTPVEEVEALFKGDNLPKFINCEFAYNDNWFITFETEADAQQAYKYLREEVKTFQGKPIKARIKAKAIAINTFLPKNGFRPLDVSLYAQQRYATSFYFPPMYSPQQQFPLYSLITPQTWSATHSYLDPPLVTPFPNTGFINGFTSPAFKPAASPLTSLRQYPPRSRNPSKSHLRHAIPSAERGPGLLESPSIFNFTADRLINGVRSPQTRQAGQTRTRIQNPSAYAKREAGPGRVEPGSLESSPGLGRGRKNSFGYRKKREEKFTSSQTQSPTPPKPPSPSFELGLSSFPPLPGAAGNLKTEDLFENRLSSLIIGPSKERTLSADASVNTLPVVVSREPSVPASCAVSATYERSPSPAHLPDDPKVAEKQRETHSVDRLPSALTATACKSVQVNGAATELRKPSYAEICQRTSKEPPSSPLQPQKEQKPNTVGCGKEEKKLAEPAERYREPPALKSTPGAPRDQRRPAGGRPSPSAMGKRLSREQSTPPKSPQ
Chain of UniProt O15066 (O15066 whole entry, looked up): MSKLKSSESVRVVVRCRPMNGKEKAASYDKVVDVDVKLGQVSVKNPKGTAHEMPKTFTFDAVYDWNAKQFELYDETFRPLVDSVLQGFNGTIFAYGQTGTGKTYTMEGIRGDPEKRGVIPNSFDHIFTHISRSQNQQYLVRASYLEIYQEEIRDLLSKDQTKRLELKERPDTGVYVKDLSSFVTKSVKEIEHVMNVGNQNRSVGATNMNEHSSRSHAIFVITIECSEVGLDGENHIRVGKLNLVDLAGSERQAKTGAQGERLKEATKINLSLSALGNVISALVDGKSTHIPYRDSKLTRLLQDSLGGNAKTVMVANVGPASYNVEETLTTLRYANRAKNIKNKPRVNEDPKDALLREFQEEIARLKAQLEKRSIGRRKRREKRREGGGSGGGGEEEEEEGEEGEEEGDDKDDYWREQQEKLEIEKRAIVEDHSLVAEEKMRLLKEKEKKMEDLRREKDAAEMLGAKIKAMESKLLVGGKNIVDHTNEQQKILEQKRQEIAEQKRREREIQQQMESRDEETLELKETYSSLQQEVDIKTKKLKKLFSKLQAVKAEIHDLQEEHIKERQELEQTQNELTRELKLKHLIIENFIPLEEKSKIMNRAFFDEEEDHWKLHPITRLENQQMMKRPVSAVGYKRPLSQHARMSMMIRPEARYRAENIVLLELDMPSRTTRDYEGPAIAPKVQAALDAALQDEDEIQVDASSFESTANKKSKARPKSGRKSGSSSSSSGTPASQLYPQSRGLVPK
Chain of UniProt Q9UHB6 (Q9UHB6 whole entry, looked up): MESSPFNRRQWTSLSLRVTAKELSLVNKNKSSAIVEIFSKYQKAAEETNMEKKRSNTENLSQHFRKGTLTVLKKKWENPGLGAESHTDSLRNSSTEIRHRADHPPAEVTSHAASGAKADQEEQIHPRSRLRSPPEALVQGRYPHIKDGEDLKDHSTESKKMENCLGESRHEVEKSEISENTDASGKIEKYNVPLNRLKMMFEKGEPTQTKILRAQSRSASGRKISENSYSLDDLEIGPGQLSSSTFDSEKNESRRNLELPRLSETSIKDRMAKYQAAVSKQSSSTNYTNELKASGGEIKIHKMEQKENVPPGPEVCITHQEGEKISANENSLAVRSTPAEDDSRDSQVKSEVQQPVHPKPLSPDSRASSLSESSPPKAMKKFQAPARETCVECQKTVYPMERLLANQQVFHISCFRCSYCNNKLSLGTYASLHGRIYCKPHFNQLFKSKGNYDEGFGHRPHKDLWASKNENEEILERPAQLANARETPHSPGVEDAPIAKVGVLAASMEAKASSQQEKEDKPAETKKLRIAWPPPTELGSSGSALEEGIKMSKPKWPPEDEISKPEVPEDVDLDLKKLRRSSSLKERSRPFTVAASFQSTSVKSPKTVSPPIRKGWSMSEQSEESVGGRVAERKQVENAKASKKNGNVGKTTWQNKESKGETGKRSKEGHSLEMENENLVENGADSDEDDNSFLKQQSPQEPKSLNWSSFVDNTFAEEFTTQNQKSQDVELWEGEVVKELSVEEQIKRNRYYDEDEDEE
Chain of UniProt Q9H0B6 (Q9H0B6 whole entry, looked up): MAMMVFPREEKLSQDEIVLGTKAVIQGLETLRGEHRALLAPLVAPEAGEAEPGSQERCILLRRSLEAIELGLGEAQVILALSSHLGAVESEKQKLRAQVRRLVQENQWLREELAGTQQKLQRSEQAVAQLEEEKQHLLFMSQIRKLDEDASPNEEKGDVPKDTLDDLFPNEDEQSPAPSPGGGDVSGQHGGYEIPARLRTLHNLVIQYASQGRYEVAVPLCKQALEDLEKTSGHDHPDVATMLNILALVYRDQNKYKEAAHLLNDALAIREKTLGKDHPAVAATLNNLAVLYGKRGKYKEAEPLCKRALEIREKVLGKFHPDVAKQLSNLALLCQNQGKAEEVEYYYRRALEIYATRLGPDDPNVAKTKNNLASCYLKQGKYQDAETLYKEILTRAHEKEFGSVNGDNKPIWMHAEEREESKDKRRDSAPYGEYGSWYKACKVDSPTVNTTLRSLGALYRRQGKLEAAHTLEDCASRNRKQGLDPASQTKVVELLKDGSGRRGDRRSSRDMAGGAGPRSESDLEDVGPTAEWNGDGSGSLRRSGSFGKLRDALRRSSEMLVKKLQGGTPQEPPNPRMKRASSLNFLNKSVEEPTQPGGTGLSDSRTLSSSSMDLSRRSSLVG
Chain of UniProt O94829 (O94829 whole entry, looked up): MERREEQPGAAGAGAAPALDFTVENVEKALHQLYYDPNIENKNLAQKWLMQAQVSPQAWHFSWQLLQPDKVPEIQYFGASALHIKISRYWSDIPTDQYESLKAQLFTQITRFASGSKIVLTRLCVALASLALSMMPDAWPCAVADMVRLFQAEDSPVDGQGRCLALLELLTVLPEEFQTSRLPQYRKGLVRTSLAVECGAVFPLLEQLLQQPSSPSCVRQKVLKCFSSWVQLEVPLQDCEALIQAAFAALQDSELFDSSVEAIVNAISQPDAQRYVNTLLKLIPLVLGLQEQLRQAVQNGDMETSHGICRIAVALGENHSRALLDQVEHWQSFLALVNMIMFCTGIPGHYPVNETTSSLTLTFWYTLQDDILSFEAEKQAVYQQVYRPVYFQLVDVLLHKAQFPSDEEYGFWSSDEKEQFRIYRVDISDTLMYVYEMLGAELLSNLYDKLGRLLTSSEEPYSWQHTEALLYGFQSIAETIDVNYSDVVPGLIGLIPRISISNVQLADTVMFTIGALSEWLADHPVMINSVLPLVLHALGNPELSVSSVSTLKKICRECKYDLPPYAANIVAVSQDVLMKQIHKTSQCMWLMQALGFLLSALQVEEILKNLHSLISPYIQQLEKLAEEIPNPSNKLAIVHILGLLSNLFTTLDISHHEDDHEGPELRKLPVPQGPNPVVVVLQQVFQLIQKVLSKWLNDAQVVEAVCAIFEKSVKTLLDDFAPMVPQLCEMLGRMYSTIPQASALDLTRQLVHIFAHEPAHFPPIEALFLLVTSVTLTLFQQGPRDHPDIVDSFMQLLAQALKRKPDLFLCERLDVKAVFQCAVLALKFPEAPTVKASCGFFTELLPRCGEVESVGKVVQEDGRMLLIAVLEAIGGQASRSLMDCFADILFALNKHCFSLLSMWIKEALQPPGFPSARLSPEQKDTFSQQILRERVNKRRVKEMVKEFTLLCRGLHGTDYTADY
Chain of UniProt Q14693 (Q14693 whole entry, looked up): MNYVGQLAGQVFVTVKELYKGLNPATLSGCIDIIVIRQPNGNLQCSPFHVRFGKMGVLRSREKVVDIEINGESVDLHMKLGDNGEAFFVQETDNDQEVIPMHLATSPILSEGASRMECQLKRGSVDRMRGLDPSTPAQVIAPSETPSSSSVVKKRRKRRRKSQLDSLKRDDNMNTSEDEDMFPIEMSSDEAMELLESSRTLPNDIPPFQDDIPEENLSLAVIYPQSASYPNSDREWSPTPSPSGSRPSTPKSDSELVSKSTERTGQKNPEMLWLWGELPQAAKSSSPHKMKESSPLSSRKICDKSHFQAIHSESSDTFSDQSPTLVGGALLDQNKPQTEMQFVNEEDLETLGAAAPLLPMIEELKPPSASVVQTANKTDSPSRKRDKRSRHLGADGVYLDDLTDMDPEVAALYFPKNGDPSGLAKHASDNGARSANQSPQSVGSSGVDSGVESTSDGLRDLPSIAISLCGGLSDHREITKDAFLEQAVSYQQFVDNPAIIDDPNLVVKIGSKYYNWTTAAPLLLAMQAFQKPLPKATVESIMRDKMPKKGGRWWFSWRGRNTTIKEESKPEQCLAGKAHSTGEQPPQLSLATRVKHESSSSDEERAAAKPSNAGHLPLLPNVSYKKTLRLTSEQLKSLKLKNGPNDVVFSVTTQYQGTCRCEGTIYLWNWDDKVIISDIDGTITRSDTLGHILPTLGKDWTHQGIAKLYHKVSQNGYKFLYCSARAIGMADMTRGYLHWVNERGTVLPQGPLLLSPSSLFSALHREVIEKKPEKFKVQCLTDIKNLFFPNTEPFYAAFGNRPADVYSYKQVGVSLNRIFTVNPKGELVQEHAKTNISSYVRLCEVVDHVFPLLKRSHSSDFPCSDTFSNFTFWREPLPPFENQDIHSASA
Chain of UniProt Q9UPY8 (Q9UPY8 whole entry, looked up): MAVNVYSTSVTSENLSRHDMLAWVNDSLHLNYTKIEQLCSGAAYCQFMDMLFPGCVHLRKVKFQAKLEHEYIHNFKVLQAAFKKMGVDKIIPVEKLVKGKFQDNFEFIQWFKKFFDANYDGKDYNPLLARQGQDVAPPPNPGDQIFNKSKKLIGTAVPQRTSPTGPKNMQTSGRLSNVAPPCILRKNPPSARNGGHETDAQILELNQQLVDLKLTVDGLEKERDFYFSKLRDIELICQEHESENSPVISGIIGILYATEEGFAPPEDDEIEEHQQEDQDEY

| Target | log2 fold change [1] | log2 fold change [2] | log2 fold change [3] | log2 fold change [4] | log2 fold change [5] | log2 fold change [6] | log2 fold change [7] | log2 fold change [8] | log2 fold change [9] | log2 fold change [10] |
| --- | --- | --- | --- | --- | --- | --- | --- | --- | --- | --- |
| KNTC1 (UniProt P50748) | 0.038 | -0.178 | -0.002 | 0.045 | 0.061 | -0.162 | 0.014 | 0.012 | -0.01 | -0.086 |
| LMNA (UniProt P02545) | -0.054 | 0.064 | 0.102 | -0.231 (active) | -0.013 | -0.098 | 0.069 | -0.035 | 0.018 | 0.214 (active) |
| MAPRE3 (UniProt Q9UPY8) | -0.011 | 0.004 | 0.092 | -0.085 | 0.02 | -0.098 | 0.037 | 0.006 | -0.042 | 0.02 |
| INPP1 (UniProt P49441) | 0.041 | -0.016 | -0.012 | -0.028 | 0.011 | -0.084 | 0.018 | -0.043 | -0.018 | 0.052 |
| MCL1 (UniProt Q07820) | -0.079 | 0.043 | -0.158 | -0.006 | 0.052 | 0.042 | -0.056 | 0.01 | 0.109 | -0.441 |
| MAGOHB (UniProt Q96A72) | 0.005 | 0.324 (active) | 0.013 | -0.131 | 0.039 | 0.084 | 0.141 | 0.05 | -0.016 | 0.076 |
| MDC1 (UniProt Q14676) | -0.053 | -0.109 | 0.041 | 0.107 | -0.057 | 0.423 | -0.154 | -0.031 | 0.178 | -0.217 |
| LARP4B (UniProt Q92615) | -0.066 | -0.1 | -0.121 | 0.104 | -0.029 | -0.029 | 0.037 | 0.065 | 0.048 | -0.132 |
| ITGA2B (UniProt P08514) | -0.076 | -0.068 | -0.077 | 0.045 | -0.11 | 0.283 | 0.15 | 0 | 0.031 | -0.088 |
| MED1 (UniProt Q15648) | 0.011 | 0.014 | 0.043 | 0.04 | -0.044 | -0.025 | -0.031 | -0.05 | 0.11 | -0.078 |
| LDLR (UniProt P01130) | -0.005 | -0.363 (active) | -0.05 | -0.045 | -0.05 | -0.038 | -0.088 | -0.094 | -0.017 | -0.052 |
| LPCAT3 (UniProt Q6P1A2) | 0.091 | -0.121 | 0.171 | 0.006 | -0.035 | -0.167 | -0.027 | 0.027 | -0.042 | -0.696 (active) |
| LBR (UniProt Q14739) | 0.025 | 0.152 | 0.016 | -0.031 | -0.014 | -0.359 (active) | -0.026 | 0.017 | -0.02 | -0.08 |
| ITPRIP (UniProt Q8IWB1) | -0.002 | 0.056 | 0.012 | -0.039 | 0.005 | -0.049 | 0.045 | 0.038 | 0.062 | -0.037 |
| LMBRD2 (UniProt Q68DH5) | 0.034 | -0.156 | -0.042 | -0.152 | 0.001 | -0.049 | -0.016 | -0.065 | 0.011 | -0.328 (active) |
| KLC2 (UniProt Q9H0B6) | 0.012 | -0.131 | 0.008 | -0.007 | 0.059 | -0.079 | -0.004 | 0.047 | -0.002 | -0.062 |
| MAP2K1 (UniProt Q02750) | 0.055 | -0.019 | 0.088 | -0.092 | 0.059 | 0.005 | -0.009 | -0.038 | -0.05 | -0.009 |
| LIMA1 isoform 4 (UniProt Q9UHB6) | -0.076 | 0.001 | -0.04 | -0.057 | 0.003 | 0.019 | 0.027 | -0.036 | -0.023 | 0.185 |
| LEO1 (UniProt Q8WVC0) | 0.092 | 0.026 | -0.202 | -0.126 | 0.008 | -0.031 | 0.114 | -0.008 | 0.071 | 0.052 |
| MEAK7 (UniProt Q6P9B6) | -0.005 | -0.259 (active) | 0.049 | 0.005 | 0.121 | -0.224 | 0.018 | 0.024 | 0.031 | -0.139 |
| LENG8 (UniProt Q96PV6) | 0.022 | -0.342 | 0.112 | 0.107 | -0.005 | -0.094 | -0.016 | 0.055 | 0.039 | 0.241 |
| MGST1 (UniProt P10620) | -0.006 | 0.152 | -0.01 | -0.257 (active) | -0.042 | 0.044 | -0.111 | -0.123 | -0.053 | -0.027 |
| IMMT isoform 4 (UniProt Q16891) | 0.017 | -0.102 | 0.084 | -0.012 | 0.019 | -0.093 | 0.002 | 0 | -0.014 | -0.202 |
| KIF3A (UniProt Q9Y496) | 0.049 | -0.239 | -0.01 | 0.143 | 0.048 | -0.024 | 0.009 | -0.029 | 0.003 | 0.044 |
| LEMD3 (UniProt Q9Y2U8) | 0.072 | -0.12 | -0.084 | -0.016 | -0.003 | 0.006 | -0.015 | 0.114 | -0.002 | -0.095 |
| LPIN1 isoform 7 (UniProt Q14693) | 0 | -0.184 | -0.034 | 0.031 | -0.052 | -0.079 | -0.021 | -0.043 | 0.067 | -0.037 |
| KIF3B (UniProt O15066) | -0.004 | -0.018 | 0.054 | 0.03 | 0.05 | -0.199 | -0.051 | -0.023 | 0.076 | 0.04 |
| IPO13 (UniProt O94829) | -0.042 | -0.134 | 0.016 | -0.028 | 0.04 | -0.234 | 0.001 | 0.01 | 0.023 | -0.13 |
| LARP7 isoform 3 (UniProt Q4G0J3) | -0.001 | 0.022 | 0.068 | -0.077 | -0.013 | -0.065 | 0.071 | 0.088 | 0.012 | -0.007 |
